Results on 9 compounds are retold here after PubChem BioAssay (NCI).

The panel holds about 79,000 compounds, 15% with a hit somewhere; the sample as a whole holds those more often. Values without a mark were called inactive. The source made the active and inactive calls. No stated cut-off is given here; in the data, active means growth inhibition above about 70%; inactive means the rest.

A short description of experiment [1]: NCI Yeast Anticancer Drug Screen. Data for the rad50 strain (AID 155).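 Further: 0% = growth of vehicle-only cultures of the same strain.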 To be noted: S. cerevisiae rad50 strain growth inhibition, stronger effect = higher value. In short, it runs like this: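 Compounds were tested on a yeast strain with an engineered DNA damage repair alteration; the reported value is growth inhibition normalised to vehicle treatment.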
Experiment [2] in a line: NCI Yeast Anticancer Drug Screen. Data for the mec2-1 strain (AID 157). To be noted: S. cerevisiae mec2-1 strain, stronger effect = higher value. In short, it runs like this: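 Growth inhibition is read against vehicle-treated controls after compound exposure of the mec2-1 yeast strain, which is defective in DNA damage repair or cell cycle control.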
Experiment [3] in a line: NCI Yeast Anticancer Drug Screen. Data for the sgs1 mgt1 strain (AID 161).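 Further: 0% = growth of cultures given vehicle only.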 To be noted: S. cerevisiae sgs1 mgt1 strain, stronger effect = higher value. Summed up:
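This yeast growth screen uses a strain with defined DNA-repair lesions; compound-treated growth is compared with vehicle-treated growth.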

The nature of experiment [4]: NCI Yeast Anticancer Drug Screen. Data for the cln2 rad14 strain (AID 165).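 Further: 0% = growth equal to vehicle treated cultures.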 The following applies: S. cerevisiae cln2 rad14 strain, stronger effect = higher value. Summed up:
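Growth inhibition, relative to vehicle-treated controls, is the read-out. The test organism is a yeast strain with defined genetic alterations, cln2 rad14.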

Experiment [5] is described as follows: NCI Yeast Anticancer Drug Screen. Data for the bub3 strain (AID 167). The following applies: S. cerevisiae bub3 mutant strain, stronger effect = higher value. Summed up:
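Growth of a checkpoint-deficient yeast mutant is measured after compound exposure. Values represent inhibition relative to vehicle.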

Experiment [6] is described as follows: NCI Yeast Anticancer Drug Screen. Data for the mlh1 rad18 strain (AID 175). To be noted: S. cerevisiae mlh1 rad18 strain growth inhibition, stronger effect = higher value. In short, it runs like this: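 Cells of a genetically altered yeast strain, deficient in DNA damage repair, were treated with compound. Their growth was then compared with that of vehicle-treated cultures to give inhibition.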

The mark [7] stands for this setting: at 5.0 µM (retest, dose inferred, filed as 0.5).
The mark [8] stands for this setting: at 50.0 µM (retest, dose inferred, filed as 5.0).

For the compound `CC(C)C1=CC23CCC4C(C)(C(=O)O)CCCC4(C)C2CC1C1C(=O)C=CC(=O)C13` (configuration not stated), the growth inhibition in experiment [1] (setting [7]) is 86% (active); in experiment [1] (setting [8]), 93% (active); in experiment [1] (at 50.0 µM), 94.3% (active); in experiment [2] (setting [7]), 81% (active); in experiment [2] (setting [8]) it was 97% (active); in experiment [2] (at 50.0 µM), 96.3% (active). The growth inhibition in experiment [3] (setting [7]) is 82% (active); in experiment [3] (setting [8]) it was 97% (active); in experiment [3] (at 50.0 µM) it was 90.2% (active); in experiment [4] (setting [7]), 75% (active); in experiment [4] (setting [8]) it was 96% (active); in experiment [4] (at 50.0 µM), 62%. Besides, the growth inhibition is 91% (active) in experiment [5] (setting [7]); 96% (active) in experiment [5] (setting [8]); 96.9% (active) in experiment [5] (at 50.0 µM); 88% (active) in experiment [6] (setting [7]); 97% (active) in experiment [6] (setting [8]); 55.4% in experiment [6] (at 50.0 µM).
Turning to `CCOc1cnn(-c2ccccc2)c(=O)c1SCc1ccc(Cl)c(Cl)c1`, the growth inhibition in experiment [1] (setting [7]) was -4%; in experiment [1] (setting [8]), 27%; in experiment [1] (at 50.0 µM), 37.5%; in experiment [2] (setting [7]), -3%; in experiment [2] (setting [8]), 56%; in experiment [2] (at 50.0 µM) it was 8.95%. Besides, the growth inhibition in experiment [3] (setting [7]) was 2%; in experiment [3] (setting [8]), 73% (active); in experiment [3] (at 50.0 µM) it was 65.8%; in experiment [4] (setting [7]) it was -11%; in experiment [4] (setting [8]) it was 44%; in experiment [4] (at 50.0 µM), 53.1%. Moreover, the growth inhibition in experiment [5] (setting [7]) is 4%; in experiment [5] (setting [8]), 82% (active); in experiment [5] (at 50.0 µM) it was 40.3%; in experiment [6] (setting [7]) it was -4%; in experiment [6] (setting [8]), 56%; in experiment [6] (at 50.0 µM) it was 32.4%.
In the case of `CN(C)CC1CC/C(=C\c2ccc(Cl)c(Cl)c2)C1=O` (configuration not stated), the growth inhibition in experiment [1] (setting [7]) was 21%; in experiment [1] (setting [8]) it was 98% (active); in experiment [1] (at 50.0 µM), 93.1% (active); in experiment [2] (setting [7]), 44%; in experiment [2] (setting [8]) it was 99% (active); in experiment [2] (at 50.0 µM), 93.6% (active). Besides, the growth inhibition in experiment [3] (setting [7]) was 25%; in experiment [3] (setting [8]) it was 98% (active); in experiment [3] (at 50.0 µM) it was 92.4% (active); in experiment [4] (setting [7]), 37%; in experiment [4] (setting [8]), 99% (active); in experiment [4] (at 50.0 µM) it was 91.3% (active). Further, the growth inhibition is 74% (active) in experiment [5] (setting [7]); 99% (active) in experiment [5] (setting [8]); 91.5% (active) in experiment [5] (at 50.0 µM); 84% (active) in experiment [6] (setting [7]); 99% (active) in experiment [6] (setting [8]); 90.2% (active) in experiment [6] (at 50.0 µM).
Regarding `CC(=O)Oc1ccc2c(c1)CCC1C2CCC2(C)C1CCC21CO1` (configuration not stated), the growth inhibition in experiment [1] (setting [7]) is -4%; in experiment [1] (setting [8]) it was 60%; in experiment [1] (at 50.0 µM) it was 89.7% (active); in experiment [2] (setting [7]) it was -6%; in experiment [2] (setting [8]), 18%; in experiment [2] (at 50.0 µM), 28.6%. Also, the growth inhibition is -3% in experiment [3] (setting [7]); 54% in experiment [3] (setting [8]); 73.4% (active) in experiment [3] (at 50.0 µM); 1% in experiment [4] (setting [7]); 11% in experiment [4] (setting [8]); 52.2% in experiment [4] (at 50.0 µM). The growth inhibition in experiment [5] (setting [7]) is 3%; in experiment [5] (setting [8]), 44%; in experiment [5] (at 50.0 µM), 83% (active); in experiment [6] (setting [7]), -6%; in experiment [6] (setting [8]) it was 29%; in experiment [6] (at 50.0 µM), 66.7%.
Take `COc1ccc(C2c3cc4c(cc3OC(N3CCCC3)C2C)OCO4)c(OC)c1` (configuration not stated): the growth inhibition in experiment [1] (setting [7]) was -3%; in experiment [1] (setting [8]), 77% (active); in experiment [1] (at 50.0 µM), 94.5% (active); in experiment [2] (setting [7]), -5%; in experiment [2] (setting [8]) it was 53%; in experiment [2] (at 50.0 µM), 94.2% (active). Moreover, the growth inhibition was 1% in experiment [3] (setting [7]); 74% (active) in experiment [3] (setting [8]); 88.2% (active) in experiment [3] (at 50.0 µM); -4% in experiment [4] (setting [7]); 68% in experiment [4] (setting [8]); 71% (active) in experiment [4] (at 50.0 µM). Further, the growth inhibition in experiment [5] (setting [7]) was -6%; in experiment [5] (setting [8]) it was 68%; in experiment [5] (at 50.0 µM), 87.8% (active); in experiment [6] (setting [7]) it was -3%; in experiment [6] (setting [8]) it was 82% (active); in experiment [6] (at 50.0 µM), 93.5% (active).
Take `CCC(Cl)COP(=O)(OCC(Cl)CC)OC(c1ccc(Cl)c(Cl)c1)P(=O)(OCC(Cl)CC)OCC(Cl)CC` (configuration not stated): the growth inhibition in experiment [1] (setting [7]) is 8%; in experiment [1] (setting [8]), 23%; in experiment [1] (at 50.0 µM), 55%; in experiment [2] (setting [7]), 14%; in experiment [2] (setting [8]), 11%; in experiment [2] (at 50.0 µM) it was 91.2% (active). In addition, the growth inhibition was -1% in experiment [3] (setting [7]); 7% in experiment [3] (setting [8]); 93% (active) in experiment [3] (at 50.0 µM); -10% in experiment [4] (setting [7]); 1% in experiment [4] (setting [8]); 76.2% (active) in experiment [4] (at 50.0 µM). For the same compound, the growth inhibition in experiment [5] (setting [7]) is -3%; in experiment [5] (setting [8]) it was 9%; in experiment [5] (at 50.0 µM) it was 55.6%; in experiment [6] (setting [7]) it was 7%; in experiment [6] (setting [8]) it was 37%; in experiment [6] (at 50.0 µM) it was 85.7% (active).
For the compound `CC(C)C1=C(O)c2ccccc2C(=O)C1=O`, the growth inhibition in experiment [1] (setting [7]) is -9%; in experiment [1] (setting [8]) it was 97% (active); in experiment [1] (at 50.0 µM) it was 86.8% (active); in experiment [2] (setting [7]), 13%; in experiment [2] (setting [8]) it was 94% (active); in experiment [2] (at 50.0 µM) it was 78.7% (active). Further, the growth inhibition was 38% in experiment [3] (setting [7]); 97% (active) in experiment [3] (setting [8]); 90.5% (active) in experiment [3] (at 50.0 µM); -21% in experiment [4] (setting [7]); 86% (active) in experiment [4] (setting [8]); 62.6% in experiment [4] (at 50.0 µM). Besides, the growth inhibition was 11% in experiment [5] (setting [7]); 97% (active) in experiment [5] (setting [8]); 84.3% (active) in experiment [5] (at 50.0 µM); 18% in experiment [6] (setting [7]); 98% (active) in experiment [6] (setting [8]); 90.2% (active) in experiment [6] (at 50.0 µM).
For the compound `CN(c1ccccc1)c1c2c(oc(=O)c1Cl)-c1ccccc1SC2`, the growth inhibition in experiment [1] (setting [7]) is 16%; in experiment [1] (setting [8]), 45%; in experiment [1] (at 50.0 µM), 86% (active); in experiment [2] (setting [7]) it was 12%; in experiment [2] (setting [8]) it was 8%; in experiment [2] (at 50.0 µM), 46.2%. Further, the growth inhibition in experiment [3] (setting [7]) was 13%; in experiment [3] (setting [8]) it was 40%; in experiment [3] (at 50.0 µM), 62.4%; in experiment [4] (setting [7]), 7%; in experiment [4] (setting [8]) it was 32%; in experiment [4] (at 50.0 µM) it was 10.9%. Moreover, the growth inhibition was 0% in experiment [5] (setting [7]); 85% (active) in experiment [5] (setting [8]); 93.5% (active) in experiment [5] (at 50.0 µM); 7% in experiment [6] (setting [7]); 96% (active) in experiment [6] (setting [8]); 55% in experiment [6] (at 50.0 µM).
As to `COc1ccc(CSC(=S)Nc2cc(C)c(C)cc2[N+](=O)[O-])cc1`, the growth inhibition in experiment [1] (setting [7]) was 9%; in experiment [1] (setting [8]) it was 93% (active); in experiment [1] (at 50.0 µM), 95.8% (active); in experiment [2] (setting [7]), 6%; in experiment [2] (setting [8]), 95% (active); in experiment [2] (at 50.0 µM), 97.8% (active). Further, the growth inhibition in experiment [3] (setting [7]) was 46%; in experiment [3] (setting [8]), 96% (active); in experiment [3] (at 50.0 µM), 97.5% (active); in experiment [4] (setting [7]) it was -11%; in experiment [4] (setting [8]), 90% (active); in experiment [4] (at 50.0 µM), 93% (active). For the same compound, the growth inhibition in experiment [5] (setting [7]) was 4%; in experiment [5] (setting [8]), 96% (active); in experiment [5] (at 50.0 µM), 97% (active); in experiment [6] (setting [7]), 60%; in experiment [6] (setting [8]) it was 95% (active); in experiment [6] (at 50.0 µM), 98% (active).
